Rows were chosen to be rich in hits. Some 3.4% of all compounds tested hit in one or more screens of this group.
ANO1 activ = TMEM16A chloride channel activators or potentiators, primary screen, cell-based, HTS; Anoctamin-1 (Mus musculus), Q8BHY3; HEK293 TMEM16A/YFP-H148Q/I152L, iodide quench fluorescence; hits give low values; B-score at 10 µM; hit rate 0.3% among 340,000; AID 623877, 2012;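 active = fluorescence-ratio B-score plate-corrected deviation score at least 3 library SD below zero, with starting fluorescence score within 5 deviations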;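 also: channel opened by trigger with iodide after compound preincubation; score built on the fluorescence ratio of max minus min over baseline; more negative score means more quench and so TMEM16A activation or potentiation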
ANO1 block = TMEM16A chloride channel inhibitors, primary screen, cell-based, HTS; normalized B-score (activity score, 25-100; higher = stronger inhibition) at 10 µM; HEK293 TMEM16A/YFP iodide influx fluorescence, ionomycin; Anoctamin-1 (Mus musculus), Q8BHY3; AID 588511, 2011; hit rate 1.2% among 310,000;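 active = ratio plate-corrected score three or more library SD toward inhibition, starting fluorescence score within five deviations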;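 also: score derived from kinetic fluorescence span divided by baseline fluorescence per well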
NTR1 agonist = agonists of human NTR1, primary screen, imaging, U2OS cells, beta-arrestin-GFP, high content | Neurotensin receptor type 1 (Homo sapiens), P30989 | NTR1-U2OS beta-arrestin-GFP spot imaging, agonist mode | activation, % at 20 µM | hit rate 0.17% among 330,000;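 active = activation at or above 40% of the spot to cytoplasm intensity ratio, with at least 20 cells analyzed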;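 also: 0% = DMSO without peptide and 100% = 100 nM NTR1 peptide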
Target sequence (P30989 whole entry, looked up): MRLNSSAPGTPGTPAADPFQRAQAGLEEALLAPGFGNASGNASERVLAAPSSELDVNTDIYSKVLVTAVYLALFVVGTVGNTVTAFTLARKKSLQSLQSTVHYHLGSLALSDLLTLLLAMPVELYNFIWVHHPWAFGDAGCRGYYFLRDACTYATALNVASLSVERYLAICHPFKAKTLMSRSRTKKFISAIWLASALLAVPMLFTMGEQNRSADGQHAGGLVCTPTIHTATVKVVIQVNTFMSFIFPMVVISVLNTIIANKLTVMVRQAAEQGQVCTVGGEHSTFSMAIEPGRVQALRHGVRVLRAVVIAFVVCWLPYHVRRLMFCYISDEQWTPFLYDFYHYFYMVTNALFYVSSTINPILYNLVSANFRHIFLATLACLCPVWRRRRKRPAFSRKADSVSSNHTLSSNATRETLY
MEKK2 mut-MEK5 = MEK5 binding signal on mutant MEKK2 PB1, primary screen, biochemical, multiplex bead flow cytometry, Alexa488-MEK5; percent response, % at 10 µM; Alexa488-MEK5 binding to MEKK2 mutant; hit rate 0.35% among 290,000; in the data active = percent response above about 24%, passing the limit was not always enough
MEKK3 PB1 HTS = modulators of MEKK3-MEK5 PB1 binding, primary screen, biochemical, wildtype MEKK3, multiplex bead flow cytometry, Alexa488-MEK5 | Mitogen-activated protein kinase kinase kinase 3 (Homo sapiens), Q99759 | bead-based flow cytometry, Alexa488-MEK5 binding to MEKK3; actives lie on both sides; 0 = blocked by unlabeled MEK5, 100 = vehicle | binding response (% of control), % at 10 µM | hit rate 1.4% among 290,000 | AID 1529, 2009;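 active = binding response more than 3 SD above or below the average of its plate-row segment, actives on both sides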;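 also: Alexa488 bead fluorescence after subtracting the streptavidin-only scavenger bead signal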
MEKK2wt PB1 HTS = modulators of MEK5 binding to wildtype MEKK2, primary screen, biochemical, multiplex bead flow cytometry, Alexa488-MEK5. Mitogen-activated protein kinase kinase kinase 2 (Homo sapiens), Q9Y2U5. AID 1531, 2009. binding response (% of control), % at 10 µM. Alexa488-MEK5 binding to MEKK2 WT; actives lie on both sides. hit rate 1.1% among 290,000; in the data active = binding response below about 67% or above about 130%
* = called active by the depositor; [ ] = remark or other dose.

For Cc1ccc(-n2c(O)c(/C=N/NC(=O)C3COc4ccccc4O3)c3ccccc3c2=O)cc1 (centres undefined) the results were ANO1 activ inactive, ANO1 block inactive, NTR1 agonist 7, MEKK2 mut-MEK5 -1, MEKK3 PB1 HTS 103 and MEKK2wt PB1 HTS 100.
For O=C(CSc1ncn[nH]1)Nc1ccccc1Sc1ccccc1 the results were ANO1 activ inactive, ANO1 block inactive, NTR1 agonist 3, MEKK2 mut-MEK5 3, MEKK3 PB1 HTS 100 and MEKK2wt PB1 HTS 101.
O=C(O)CC1S/C(=N\N=C2\C(=O)Nc3ccccc32)N(c2ccc(O)cc2)C1=O (centres undefined) was read as ANO1 activ inactive, ANO1 block inactive, NTR1 agonist 0, MEKK2 mut-MEK5 -3, MEKK3 PB1 HTS 95 and MEKK2wt PB1 HTS 93.
`O=C(c1ccco1)N1CCN(C(=O)c2ccccc2NS(=O)(=O)c2ccc(F)cc2)CC1` gave ANO1 activ inactive, ANO1 block inactive, NTR1 agonist -2, MEKK2 mut-MEK5 -9, MEKK3 PB1 HTS 88 and MEKK2wt PB1 HTS 85.
Screening CC1Cc2ccccc2N1C(=O)CSc1nn2c(=O)c(C(C)(C)C)nnc2s1 (centres undefined) returned ANO1 activ -37*, ANO1 block inactive, NTR1 agonist 4, MEKK2 mut-MEK5 0, MEKK3 PB1 HTS 109 and MEKK2wt PB1 HTS 100.
CC(=O)NC(CCS(C)(=O)=O)C(=O)Nc1cc(Cl)ccc1Cl (centres undefined) was read as ANO1 activ inactive, ANO1 block inactive, NTR1 agonist -2, MEKK2 mut-MEK5 0, MEKK3 PB1 HTS 98 and MEKK2wt PB1 HTS 100.
For CCN1CCCC1CNC(=O)c1ccc2c(c1)NC(=O)/C(=C\c1ccc(OC)c(OC)c1)S2 (centres undefined) the results were ANO1 activ inactive, ANO1 block inactive, NTR1 agonist 1, MEKK2 mut-MEK5 25*, MEKK3 PB1 HTS 91 and MEKK2wt PB1 HTS 153*[inhibitor].
CCCCC(=O)NC(c1ccc([N+](=O)[O-])cc1)c1c(O)ccc2ccccc12 (centres undefined) was read as ANO1 activ inactive, ANO1 block 100*, NTR1 agonist 27, MEKK2 mut-MEK5 3, MEKK3 PB1 HTS 104 and MEKK2wt PB1 HTS 125.
Screening CCc1ccc(N(CC(=O)N2CCN(Cc3ccccc3)CC2)S(C)(=O)=O)cc1 returned ANO1 activ inactive, ANO1 block inactive, NTR1 agonist 1, MEKK2 mut-MEK5 1, MEKK3 PB1 HTS 102 and MEKK2wt PB1 HTS 104.
`COC(=O)C1=C(C)N=C2SC(C)C(=O)N2C1/C=C/c1ccccc1OC` (centres undefined) gave ANO1 activ inactive, ANO1 block inactive, NTR1 agonist 3, MEKK2 mut-MEK5 2, MEKK3 PB1 HTS 102 and MEKK2wt PB1 HTS 100.
Screening CCOC(=O)C1CCN(S(=O)(=O)c2ccccc2)CC1 returned ANO1 activ inactive, ANO1 block inactive, NTR1 agonist 1, MEKK2 mut-MEK5 2, MEKK3 PB1 HTS 102 and MEKK2wt PB1 HTS 104.
CN(NS(=O)(=O)c1ccc(Cl)cc1)c1nc(C(F)(F)F)nc2ccccc12 was read as ANO1 activ inactive, ANO1 block 100*, NTR1 agonist 0, MEKK2 mut-MEK5 -11, MEKK3 PB1 HTS 102 and MEKK2wt PB1 HTS 91.
For CCCCCCCNC(=O)c1ccc(N2CCC3(CC2)OCCO3)c([N+](=O)[O-])c1 the results were ANO1 activ inactive, ANO1 block 100*, NTR1 agonist 2, MEKK2 mut-MEK5 -1, MEKK3 PB1 HTS 100 and MEKK2wt PB1 HTS 100.
For COc1ccc(NC(=O)NCc2ccc3c(c2)OCO3)cc1OC the results were ANO1 activ inactive, ANO1 block inactive, NTR1 agonist -1, MEKK2 mut-MEK5 -2, MEKK3 PB1 HTS 102 and MEKK2wt PB1 HTS 98.
`CCOC(=O)C1CCN(C(=O)CSCc2nc(-c3ccc(OCC)cc3)oc2C)CC1` gave ANO1 activ inactive, ANO1 block 100*, NTR1 agonist 0, MEKK2 mut-MEK5 9, MEKK3 PB1 HTS 100 and MEKK2wt PB1 HTS 102.
CN1CCN(c2ccc(NC(=S)NC(=O)c3cccc4ccccc34)cc2)CC1 was read as ANO1 activ inactive, ANO1 block inactive, NTR1 agonist 11, MEKK2 mut-MEK5 10, MEKK3 PB1 HTS 98 and MEKK2wt PB1 HTS 128.
Screening COc1ccc(CC2(c3ccccc3)NC(=O)NC2=O)cc1 (centres undefined) returned ANO1 activ inactive.
CCC(C(=O)OCC(=O)Nc1cc(Cl)cc(Cl)c1)c1ccccc1 (centres undefined) was read as ANO1 activ inactive, ANO1 block 100*, NTR1 agonist 7, MEKK2 mut-MEK5 -2, MEKK3 PB1 HTS 90 and MEKK2wt PB1 HTS 96.
`CCOC(=O)c1ccc(CNC(=O)C2CCC(=O)N(CCc3ccccc3)C2)o1` (centres undefined) gave ANO1 activ inactive, ANO1 block inactive, NTR1 agonist -2, MEKK2 mut-MEK5 3, MEKK3 PB1 HTS 102 and MEKK2wt PB1 HTS 104.
For Nc1nc(Sc2ccc([N+](=O)[O-])c3nonc23)c2[nH]cnc2n1 the results were ANO1 activ -6*.
Cc1ccc(NC(=O)C(C)N=C2NS(=O)(=O)c3ccccc32)cc1F (centres undefined) was read as ANO1 activ inactive, ANO1 block inactive, NTR1 agonist -1, MEKK2 mut-MEK5 12, MEKK3 PB1 HTS 106 and MEKK2wt PB1 HTS 117.
For CC1Cc2cc(S(=O)(=O)N3CCC(C(N)=O)CC3)ccc2N1C(=O)C1CC1 (centres undefined) the results were ANO1 activ inactive, ANO1 block inactive, NTR1 agonist 1, MEKK2 mut-MEK5 -17, MEKK3 PB1 HTS 2.0*[inhibitor] and MEKK2wt PB1 HTS 0.0*[inhibitor].
COc1ccc(NC(=O)CSc2nc3c(sc4ccccc43)c(=O)n2CCCN2CCCC2)cc1 was read as ANO1 activ inactive, ANO1 block inactive, NTR1 agonist 25, MEKK2 mut-MEK5 39*, MEKK3 PB1 HTS 105 and MEKK2wt PB1 HTS 176*.
O=C(O)c1ccccc1/C=N/NC(=S)NCc1ccccc1 was read as ANO1 activ -12*, ANO1 block inactive, NTR1 agonist 2, MEKK2 mut-MEK5 -1, MEKK3 PB1 HTS 103 and MEKK2wt PB1 HTS 98.
`O=C(CCNS(=O)(=O)c1ccc(OC(F)(F)F)cc1)N1CCCC1` gave ANO1 activ inactive and NTR1 agonist 0.
Screening CCc1c(C2(O)CCCCC2)[nH]c2cc(C(F)(F)F)ccc12 returned ANO1 activ inactive, ANO1 block 100*, NTR1 agonist 16, MEKK2 mut-MEK5 -1, MEKK3 PB1 HTS 100 and MEKK2wt PB1 HTS 98.
CCCCc1ccc(NC(=S)Nc2ccc(Cl)c(S(=O)(=O)N(C)C)c2)cc1 was read as ANO1 activ inactive, ANO1 block 100*, MEKK2 mut-MEK5 3, MEKK3 PB1 HTS 103 and MEKK2wt PB1 HTS 130.

High-throughput results as filed in PubChem.
